Laboratory results published in PubChem BioAssay (Tox21).
Values joined by “and” are separate entries in the source; they are usually repeats but may differ in a detail not shown here. Identical values can stand only once. Inconclusive results are not listed. Entries that show only a call come without a potency. Active and inactive are the calls of the source. Unless noted, the call rests on the fitted dose curve; in most records, active means well fitted curve in the direction sought with a large enough effect in the repeat runs; inconclusive means weak or mixed curves; inactive means no such curve, though single readings can be large; an effect the other way counts as inactive or inconclusive.

Columns and labels:
[1] = qHTS assay to test for compound auto fluorescence at 535 nm (green) in HEK293 cells (AID 720680)
[2] = qHTS assay to test for compound auto fluorescence at 460 nm (blue) in HEK293 cell free culture (AID 720681)
In short: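 Compounds were added to cell-free DMEM with 10% FBS and fluorescence read directly. The blue channel used 405 nm excitation and 460 nm emission, with triamterene as the reference fluorophore.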

[3] = qHTS assay to test for compound auto fluorescence at 535 nm (green) in HEK293 cell free culture (AID 720682)
In short: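 DMEM + 10% FBS, cell-free; cpd or DMSO pinned in; Ex485/Em535 read; output as fluorescein-equivalent signal.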

[4] = qHTS assay to test for compound auto fluorescence at 590 nm (red) in HEK293 cell free culture (AID 720683)
In short: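 Cell-free wells of DMEM with 10% FBS received compound, and intrinsic fluorescence was read at excitation/emission 540/590 nm. Values expressed as equivalence to Rose Bengal sodium.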

[5] = qHTS assay to test for compound auto fluorescence at 590 nm (red) in HepG2 cell free culture (AID 720684)
In short: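 Compound was pinned into wells holding MEM with 10% FBS and no cells, and red fluorescence was read at Ex/Em 540/590 nm. Signal is expressed as auto fluorescence equivalency relative to Rose Bengal sodium.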

[6] = qHTS assay to test for compound auto fluorescence at 460 nm (blue) in HepG2 cell free culture (AID 720685)
In short: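 Compound (23 nL) or DMSO pinned into cell-free MEM with 10% FBS; blue fluorescence read at 405/460 nm excitation/emission, expressed as auto-fluorescence equivalency to triamterene.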

[7] = qHTS assay to test for compound auto fluorescence at 535 nm (green) in HepG2 cell free culture (AID 720686)
[8] = qHTS assay to test for compound auto fluorescence at 460 nm (blue) in HepG2 cells (AID 720687)
In short: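 HepG2 cells in MEM with 10% FBS, attached overnight at 37 C, were exposed to compound or DMSO for 1 hr at 37 C, 5% CO2. Blue fluorescence was read at 405/460 nm, with triamterene as reference fluorophore.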

[9] = qHTS assay to identify small molecule antagonists of the glucocorticoid receptor (GR) signaling pathway - cell viability counter screen (AID 720693); further: nearly all actives have a fitted effect of over 55% in size
[10] = qHTS assay for identifying genotoxic compounds that show differential cytotoxicity against isogenic chicken DT40 cell lines with known DNA damage response pathways - wild type cell line (AID 743012); further: nearly all actives have a fitted effect of over 60% in size; further: potency means the concentration at half of the fitted maximal effect
In short: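 Wild-type DT40 cells (300/well) exposed to compounds for 40 hours at 37 C/5% CO2. Viability read by CellTiter-Glo luminescence after 30 min at room temperature.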

[11] = qHTS assay for identifying genotoxic compounds that show differential cytotoxicity against isogenic chicken DT40 cell lines with known DNA damage response pathways - Rev3 mutant cell line (AID 743014); further: nearly all actives have a fitted effect of over 55% in size; further: potency means the concentration at half of the fitted maximal effect
[12] = qHTS assay for identifying genotoxic compounds that show differential cytotoxicity against isogenic chicken DT40 cell lines with known DNA damage response pathways - Rad54/Ku70 mutant cell line (AID 743015); further: nearly all actives have a fitted effect of over 60% in size; further: potency means the concentration at half of the fitted maximal effect
[13] = qHTS assay to identify small molecule antagonists of the androgen receptor (AR) signaling pathway - cell viability counter screen (AID 743033; further: nearly all actives have a fitted effect of over 45% in size; further: potency means the concentration at half of the fitted maximal effect)
[14] = qHTS assay to identify small molecule antagonists of the androgen receptor (AR) signaling pathway using the MDA cell line - cell viability counter screen (AID 743041; further: nearly all actives have a fitted effect of over 45% in size; further: potency means the concentration at half of the fitted maximal effect)
In short: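 MDA-kb2 AR-luc cells (MMTV-luciferase, AR/GR responsive) treated with compounds plus R1881 agonist for 16 h at 37C. CellTiter-Fluor added at 15.5 h; fluorescence read after 30 min in the same wells.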

[15] = qHTS assay to identify small molecule antagonists of the thyroid receptor (TR) signaling pathway - cell viability counter screen (AID 743064); further: nearly all actives have a fitted effect of over 50% in size; further: potency means the concentration at half of the fitted maximal effect
In short: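 Viability of T3-stimulated (1 nM final) GH3.TRE-Luc cells is measured by CellTiter-Fluor fluorescence after 23.5 h compound exposure at 37 °C plus 30 min reagent incubation.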

[16] = molecular target: Glucocorticoid receptor (Homo sapiens) (UniProt P04150); test: qHTS assay to identify small molecule antagonists of the glucocorticoid receptor (GR) signaling pathway (AID 720692; active means well fitted inhibition curve with a large enough effect in the signal ratio in the repeat runs, not every such curve was filed as active; the % refers to the signal ratio)
In short: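 GR-bla HeLa cells carrying a GRE-driven beta-lactamase reporter received compound after 4 h plating, then dexamethasone (5 nM final). After 18 h at 37C, the FRET substrate was loaded for 2 h at room temperature and fluorescence read.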

[17] = molecular target: Androgen receptor (Homo sapiens) (UniProt P10275); test: qHTS assay to identify small molecule antagonists of the androgen receptor (AR) signaling pathway (AID 743035; active means well fitted inhibition curve with a large enough effect in the signal ratio in the repeat runs, not every such curve was filed as active; the % refers to the signal ratio; further: potency means the concentration at half of the fitted maximal effect)
In short: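 HEK293 cells stably carrying UAS-beta-lactamase reporter, 2,000/well, given compounds plus R1881 agonist and incubated 16 h at 37C. LiveBLAzer B/G FRET substrate then added for 2 h at room temperature before fluorescence reading.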

[18] = molecular target: Androgen receptor (Homo sapiens) (UniProt P10275); test: qHTS assay to identify small molecule agonists of the androgen receptor (AR) signaling pathway (AID 743036; active means well fitted activation curve with a large enough effect in the signal ratio in the repeat runs, with a control signal flat, not every such curve was filed as active; the % refers to the signal ratio)
In short: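 Screening used 2,000 AR-bla HEK293 cells per well, treated 16 h at 37C with test compounds in DMSO alongside positive and DMSO-only controls; beta-lactamase activity was then read by LiveBLAzer B/G FRET fluorescence after 2 h at room temperature.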

[19] = molecular target: Androgen receptor (Homo sapiens) (UniProt P10275); test: qHTS assay to identify small molecule agonists of the androgen receptor (AR) signaling pathway using the MDA cell line (AID 743040; further: nearly all actives have a fitted effect of over 20% in size)
In short: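 MDA-kb2 breast carcinoma cells carrying MMTV-luciferase (responsive to AR and GR), plated 5 h then treated 16 h with compounds at 37C, 0% CO2. Read-out was ONE-Glo luminescence after 30 min at room temperature.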

[20] = molecular target: Glucocorticoid receptor (Homo sapiens) (UniProt P04150); test: qHTS assay to identify small molecule agonists of the glucocorticoid receptor (GR) signaling pathway (AID 720691; active means well fitted activation curve with a large enough effect in the signal ratio in the repeat runs, not every such curve was filed as active; the % refers to the signal ratio)
In short: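 GR-bla HeLa cells carrying a GRE-driven beta-lactamase reporter, exposed to compounds for 18 h at 37 C. Reporter activation read as fluorescence after 2 h with LiveBLAzer B/G FRET substrate at room temperature.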

Chain of Glucocorticoid receptor (Homo sapiens) (P04150 whole entry, looked up): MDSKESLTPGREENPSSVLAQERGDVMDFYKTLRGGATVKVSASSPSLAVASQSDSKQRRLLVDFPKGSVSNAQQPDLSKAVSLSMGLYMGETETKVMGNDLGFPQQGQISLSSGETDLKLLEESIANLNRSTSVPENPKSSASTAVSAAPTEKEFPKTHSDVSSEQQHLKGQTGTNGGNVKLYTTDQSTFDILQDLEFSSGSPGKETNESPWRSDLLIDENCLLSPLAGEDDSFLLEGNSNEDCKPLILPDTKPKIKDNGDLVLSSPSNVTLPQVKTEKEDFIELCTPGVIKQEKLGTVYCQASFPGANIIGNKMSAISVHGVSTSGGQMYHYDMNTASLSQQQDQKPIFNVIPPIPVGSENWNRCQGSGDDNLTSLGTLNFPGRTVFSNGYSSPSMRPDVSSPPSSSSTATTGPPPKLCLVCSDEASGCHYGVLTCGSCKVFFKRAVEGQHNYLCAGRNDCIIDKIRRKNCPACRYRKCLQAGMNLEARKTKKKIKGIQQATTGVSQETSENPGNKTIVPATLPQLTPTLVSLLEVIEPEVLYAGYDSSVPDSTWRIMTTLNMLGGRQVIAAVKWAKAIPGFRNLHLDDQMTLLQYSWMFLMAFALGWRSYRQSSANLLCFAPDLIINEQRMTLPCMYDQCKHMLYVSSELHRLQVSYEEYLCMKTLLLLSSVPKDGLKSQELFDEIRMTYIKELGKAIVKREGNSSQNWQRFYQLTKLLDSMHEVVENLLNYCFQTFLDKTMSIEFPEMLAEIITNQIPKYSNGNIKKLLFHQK
Chain of Androgen receptor (Homo sapiens) (P10275 whole entry, looked up): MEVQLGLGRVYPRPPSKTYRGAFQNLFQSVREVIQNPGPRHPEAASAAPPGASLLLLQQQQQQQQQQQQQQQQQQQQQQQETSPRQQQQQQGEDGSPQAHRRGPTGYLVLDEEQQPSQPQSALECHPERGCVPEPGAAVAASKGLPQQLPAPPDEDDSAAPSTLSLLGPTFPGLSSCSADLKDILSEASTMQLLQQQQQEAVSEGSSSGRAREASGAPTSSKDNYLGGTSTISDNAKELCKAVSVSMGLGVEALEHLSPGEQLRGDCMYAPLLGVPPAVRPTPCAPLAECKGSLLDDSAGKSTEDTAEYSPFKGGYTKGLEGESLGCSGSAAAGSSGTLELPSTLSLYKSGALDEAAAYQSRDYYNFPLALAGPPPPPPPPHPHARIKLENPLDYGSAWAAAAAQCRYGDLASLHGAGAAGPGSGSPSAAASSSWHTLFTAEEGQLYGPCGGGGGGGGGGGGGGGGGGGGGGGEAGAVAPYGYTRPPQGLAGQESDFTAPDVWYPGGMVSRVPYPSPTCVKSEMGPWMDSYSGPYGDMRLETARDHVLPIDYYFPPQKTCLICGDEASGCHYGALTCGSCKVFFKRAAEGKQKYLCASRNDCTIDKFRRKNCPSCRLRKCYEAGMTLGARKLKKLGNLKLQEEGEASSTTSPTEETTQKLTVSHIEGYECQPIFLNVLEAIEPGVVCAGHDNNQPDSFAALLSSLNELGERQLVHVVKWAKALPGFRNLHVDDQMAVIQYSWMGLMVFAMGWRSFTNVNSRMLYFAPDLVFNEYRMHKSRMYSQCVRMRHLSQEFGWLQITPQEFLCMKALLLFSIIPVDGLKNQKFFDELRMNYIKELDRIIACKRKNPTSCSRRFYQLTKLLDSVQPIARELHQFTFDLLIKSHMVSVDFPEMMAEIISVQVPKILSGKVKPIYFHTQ

| SMILES | outcome [1] | outcome [2] | outcome [3] | outcome [4] | outcome [5] | outcome [6] | outcome [7] | outcome [8] | Potency [9] | Potency [10] | Potency [11] | Potency [12] | Potency [13] | Potency [14] | Potency [15] | Potency [16] | Potency [17] | outcome [18] | outcome [19] | Potency [20] |
| --- | --- | --- | --- | --- | --- | --- | --- | --- | --- | --- | --- | --- | --- | --- | --- | --- | --- | --- | --- | --- |
| Oc1ccc2c3c1O[C@H]1[C@@H](O)C=C[C@H]4[C@@H](C2)NCC[C@@]341 | inactive | inactive | inactive | inactive | inactive | inactive | inactive | inactive | inactive | inactive | inactive | inactive | inactive | inactive | inactive | – | – | – | – | – |
| CN(C)CCc1c[nH]c2cccc(OP(=O)(O)O)c12 | inactive | inactive | inactive | inactive | inactive | inactive | inactive | inactive | inactive | inactive | inactive | inactive | inactive | inactive | inactive | – | – | – | – | – |
| COc1ccc2c(C(=O)c3ccc(Cl)cc3)c(C)n(CC(=O)O)c2c1 | inactive | inactive | inactive | inactive | inactive | inactive | inactive | inactive | inactive | inactive | inactive | inactive | inactive | inactive | – | inactive | – | – | – | – |
| C[C@H]1CCCC(=O)CCC/C=C/c2cc(O)cc(O)c2C(=O)O1 | inactive | inactive | inactive | inactive | inactive | inactive | inactive | inactive | inactive | 20.9 µM (active) and 20 µM (active) | 16.6 µM (active) and 22.4 µM (active) | 16.6 µM (active) and 17.8 µM (active) | 42.1 µM (active) | inactive | 23.4 µM (active) and 20 µM (active) | – | 20.2 µM (active) | inactive | inactive | – |
| CCC1(c2ccccc2)CCC(=O)NC1=O (stereo not drawn) | inactive | inactive | inactive | inactive | inactive | inactive | inactive | inactive | inactive | inactive | – | inactive | inactive | inactive | inactive | – | inactive | inactive | inactive | – |
| CC(C)c1ccc(O)cc1 | inactive | inactive | inactive | inactive | inactive | inactive | inactive | inactive | inactive | inactive | – | – | inactive | inactive | inactive | – | – | – | – | inactive |
| CCCC[N+](=O)[O-] | inactive | inactive | inactive | inactive | inactive | inactive | inactive | inactive | inactive | inactive | – | inactive | inactive | inactive | inactive | – | – | – | – | inactive |
| CCOC(=O)c1ncn2c1CN(C)C(=O)c1c(I)cccc1-2 | inactive | inactive | inactive | inactive | inactive | inactive | inactive | inactive | – | – | – | – | inactive | inactive | inactive | – | – | – | – | inactive |
| CCOC(=O)C(SP(=S)(OC)OC)c1ccccc1 (stereo not drawn) | inactive | inactive | inactive | inactive | inactive | inactive | inactive | inactive | – | inactive | inactive | inactive | inactive | inactive | inactive | – | – | – | – | inactive |
| O=S1(=O)OCCO1 | inactive | inactive | inactive | inactive | inactive | inactive | inactive | inactive | – | inactive | inactive | inactive | inactive | inactive | inactive | – | inactive | inactive | inactive | inactive |
| O=C(O)C(Br)(Br)Br | inactive | inactive | inactive | inactive | inactive | inactive | inactive | inactive | inactive | inactive | inactive | inactive | inactive | inactive | inactive | – | – | – | – | – |
| Cc1ccc(S(=O)(=O)N[C@@H](CCCCN)C(=O)CCl)cc1 | inactive | inactive | inactive | inactive | inactive | inactive | inactive | inactive | inactive | 5.96 µM (active) | 10.6 µM (active) | 10.6 µM (active) | – | 21.1 µM (active) | 16.8 µM (active) | – | 21.3 µM (active) | – | inactive | inactive |
| CON(C)C(=O)Nc1ccc(Br)cc1 | inactive | inactive | inactive | inactive | inactive | inactive | inactive | inactive | – | inactive | inactive | inactive | inactive | inactive | inactive | – | – | – | – | inactive |
| CN(CCO)CCO | inactive | inactive | inactive | inactive | inactive | inactive | inactive | inactive | inactive | inactive | – | inactive | inactive | inactive | – | – | – | – | – | inactive |
| CS(=O)(=O)c1ccc(C(=O)C2C(=O)CCCC2=O)c(Cl)c1COCC(F)(F)F | inactive | inactive | inactive | inactive | inactive | inactive | inactive | inactive | inactive | inactive | – | inactive | inactive | inactive | inactive | – | – | – | – | inactive |
| BrCc1ccc(Br)cc1 | inactive | inactive | inactive | inactive | inactive | inactive | inactive | inactive | inactive | inactive | – | inactive | inactive | inactive | inactive | – | inactive | – | inactive | – |
| N[C@@H]1C[C@H]1c1ccccc1 | inactive | inactive | inactive | inactive | inactive | inactive | inactive | inactive | inactive | inactive | inactive | inactive | inactive | inactive | – | – | inactive | inactive | inactive | – |
| CS(=O)(=O)Cl | inactive | inactive | inactive | inactive | inactive | inactive | inactive | inactive | inactive | inactive | inactive | inactive | inactive | inactive | – | – | – | – | – | – |
| C=C1CC[C@@]2(O)[C@H]3Cc4ccc(O)c5c4[C@@]2(CCN3CC2CC2)[C@H]1O5 | inactive | inactive | inactive | inactive | inactive | inactive | inactive | inactive | – | inactive | – | inactive | inactive | inactive | inactive | – | – | – | – | inactive |
| COC(=O)[C@@H](N)CCCN/C(N)=N/[N+](=O)[O-] | inactive | inactive | inactive | inactive | inactive | inactive | inactive | inactive | – | inactive | inactive | inactive | – | inactive | inactive | – | – | – | – | inactive |
| O=C(Cl)c1ccccc1 | inactive | inactive | inactive | inactive | inactive | inactive | inactive | inactive | inactive | inactive | inactive | inactive | inactive | inactive | inactive | – | – | – | – | – |
| CCCC(C)(COC(N)=O)COC(N)=O | inactive | inactive | inactive | inactive | inactive | inactive | inactive | inactive | – | inactive | inactive | inactive | inactive | inactive | inactive | – | – | – | – | inactive |
| OCC(Cl)CCl (stereo not drawn) | inactive | inactive | inactive | inactive | inactive | inactive | inactive | inactive | – | inactive | – | inactive | inactive | inactive | – | – | – | – | – | inactive |
| CC(=NC#N)N(C)Cc1ccc(Cl)nc1 | inactive | inactive | inactive | inactive | inactive | inactive | inactive | inactive | inactive | inactive | inactive | inactive | inactive | inactive | inactive | – | – | – | – | – |
| Cc1cc(OC(=O)N(C)C)nn1C(=O)N(C)C | inactive | inactive | inactive | inactive | inactive | inactive | inactive | inactive | inactive | inactive | inactive | inactive | inactive | inactive | inactive | – | – | – | – | – |
| CCNc1nc(Cl)nc(NC(C)(C)C)n1 | inactive | inactive | inactive | inactive | inactive | – | inactive | inactive | inactive | inactive | inactive | – | inactive | inactive | – | – | – | inactive | inactive | inactive |
